Compound activity (PubChem)
USP2a block: inhibitors of human ubiquitin-specific protease USP2a. 0.01% of 330,000 active. Potency, µM (series often up to 38.3 µM), for inactives: top-dose activity change, negative = inhibition, most hits filed as inhibitors. USP2 core, Ub-CHOP2 coupled fluorogenic reporter, 485/531. O75604;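 note: potency is the fitted concentration of half-maximal effect; plate controls were DMSO wells for no effect and full inhibition by NEM control for full effect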
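USP2 core (10nM final) preincubated 30min RT with compound in 20mM Tris-HCl pH 8.0, 2mM CaCl2, 2mM beta-mercaptoethanol, 0.05% CHAPS; 25nM Ub-CHOP2 plus 25nM reporter substrate added, fluorescence (Ex485/Em531) read after 60min.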
Eya2 phos inh: blocks the phosphatase activity of human Eya2. Potency, µM (highest dose often 76.9 µM), for the others: at the highest dose activity, negative = inhibition, actives largely listed as inhibitors. recombinant Eya2, OMFP fluorescence dephosphorylation (OMFP is methylfluorescein phosphate). 0.006% of 330,000 active. AID 488837. O00167; note: potency is the fitted concentration of half-maximal effect
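Eya2 protein (added as 0.2 uM solution) was preincubated with compound for 10 min at ambient temperature in 50 mM HEPES pH 7.5, 50 mM NaCl, 5 uM MgCl2, 0.05% BSA, 1 mM DTT. OMFP (added at 50 uM) then reacted 10 min; fluorescence read at 485/525 nm.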
RGS4 inh: blocks human RGS4-accelerated GTP hydrolysis. AID 504845. Potency, µM (series often up to 114 µM), without a hit: at the highest dose activity change, negative = inhibition, actives largely listed as inhibitors. Transcreener GDP fluorescence polarization, RGS4-accelerated GTP hydrolysis. 0.039% of 390,000 active. P49798; note: potency is the fitted concentration of half-maximal effect; nearly all actives have a fitted effect of over 75% in size
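MLSMR compounds (23 nl, pin-transferred) preincubated 10 min at room temperature with a 500nM (2x) first reagent, then RGS4 at 900nM (2x) plus Transcreener GDP mix added; fluorescence polarization (620/688 nm) read before and after 90 min at 30 °C.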
PI4K2A block: blocks human PI4K2A kinase activity; Q9BTU6; purified PI4K2A, ADP-Glo luminescence, 1 h; active compounds read low; activity change, negative = inhibition, % at 76.9 µM; 0.13% of 420,000 active; in the data active = activity change below about -50%; inconclusive = mostly about -30% to -49%;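 note: -100% = wells without enzyme as full effect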
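Compounds are screened against recombinant PI4K2A using PI as substrate and ATP, the latter dispensed at 300 microM. Reactions run one hour at ambient temperature before ADP-Glo detection; full inhibition defined by wells lacking enzyme.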
Six1-Eya2 inh: Six1/Eya2 interaction inhibition; AlphaScreen GST-Six1/His-Eya2 binding, biochemical; active compounds read low; Q15475+O00167; 0.56% of 360,000 active; activity change, % (test concentration not listed); in the data active = activity change below about -65%; inconclusive = mostly about -30% to -63%
Target sequence (O00167 whole entry, looked up): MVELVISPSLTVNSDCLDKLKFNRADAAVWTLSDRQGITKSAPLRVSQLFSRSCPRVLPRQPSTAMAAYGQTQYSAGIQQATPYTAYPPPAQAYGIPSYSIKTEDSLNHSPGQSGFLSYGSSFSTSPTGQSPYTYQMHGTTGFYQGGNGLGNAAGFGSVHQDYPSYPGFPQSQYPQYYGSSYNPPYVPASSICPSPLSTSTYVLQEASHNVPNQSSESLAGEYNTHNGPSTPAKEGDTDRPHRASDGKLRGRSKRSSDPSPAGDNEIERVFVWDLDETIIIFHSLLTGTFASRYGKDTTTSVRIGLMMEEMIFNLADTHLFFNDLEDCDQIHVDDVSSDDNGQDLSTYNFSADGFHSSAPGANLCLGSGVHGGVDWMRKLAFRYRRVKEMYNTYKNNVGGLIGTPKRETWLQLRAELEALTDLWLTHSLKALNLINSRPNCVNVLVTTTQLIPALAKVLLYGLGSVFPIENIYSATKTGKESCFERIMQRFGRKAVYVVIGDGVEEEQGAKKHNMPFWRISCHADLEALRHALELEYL
Target sequence (Q15475 whole entry, looked up): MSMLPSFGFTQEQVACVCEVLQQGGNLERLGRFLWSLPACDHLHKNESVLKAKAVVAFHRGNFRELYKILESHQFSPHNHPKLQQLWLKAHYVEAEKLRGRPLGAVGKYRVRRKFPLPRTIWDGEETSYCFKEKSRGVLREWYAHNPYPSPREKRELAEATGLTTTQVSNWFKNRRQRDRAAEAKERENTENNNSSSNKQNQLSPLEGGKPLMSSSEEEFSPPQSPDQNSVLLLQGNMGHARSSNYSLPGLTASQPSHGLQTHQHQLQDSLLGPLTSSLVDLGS
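Homogeneous AlphaScreen proximity assay pairing GST-Six1 with His-tagged Eya2 (added as 5X mix: 250 nM and 500 nM) in 50 mM Tris pH 8.0, 300 mM NaCl, 1 mM TCEP. Glutathione donor and nickel acceptor beads; 1 h, 37 °C, dark.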
CtBP-E1A inh: blocks the CtBP interaction with E1A; AlphaScreen GST-E1A/His-CtBP binding, 1536-well; active compounds read low; activity change, % (concentration not given with the values); 0.49% of 340,000 active; in the data active = activity change below about -65%; inconclusive = mostly about -30% to -63%
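Protein mix (5X: 125 nM each GST-E1A, His-CtBP) was incubated with pinned compound 2 h at 37 deg C in dark, in 50 mM Tris pH 8.0 buffer with 300 mM NaCl. Glutathione donor and nickel acceptor beads followed; AlphaScreen signal read after 1 h.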
The depositor's hits bear a star; ? = inconclusive; nt = no result shown; ! = not active in a repeat; [ ] = remark or other dose. This is a sample that favours compounds with a hit; in the whole collection about 0.72% have one here. Unless noted, calls come from the whole dose curve; as a rule, active = well fitted curve in the direction sought with a large enough effect; inconclusive = small, poorly fitted or top-dose-only effect, or another doubt; inactive = no such curve, though single readings can be large; an effect the other way counts as inactive or inconclusive. Unless noted, % is set by controls: 0 for no effect and ±100 for the full control effect.

SMILES	USP2a block	Eya2 phos inh	RGS4 inh	PI4K2A block	Six1-Eya2 inh	CtBP-E1A inh
Cc1ccc(S(=O)(=O)N2C[C@]3(O)C[C@@H]4C(=O)N(c5ccccc5)C(=O)[C@@H]4C[C@]3(OC(=O)NC3CCCC3)C2)cc1	nt	nt	nt	1.5	0.8	-16.8
Cc1c(Cl)cccc1NC(=O)Cn1c(=O)n(Cc2ccco2)c(=O)c2sc3ccccc3c21	nt	nt	-26.0%	-0.5	nt	nt
Cn1c(=N)c(S(=O)(=O)c2ccc(F)cc2)cc2c(=O)n3ccccc3nc21	4.4%	17.0%	-38.0%	4.9	-10.9	-15.5
COc1cccc(C2C(C(=O)Nc3cccnc3)=C(C)Nc3nc(SCc4ccccc4)nn32)c1 (stereo unspecified)	nt	nt	16.8%	-6.9	nt	nt
C[C@H]1C[C@H]2[C@@H]3CCC4=CC(=O)C=C[C@]4(C)[C@H]3C(=O)C[C@]2(C)[C@@]1(O)C(=O)CO	nt	nt	nt	1.1	nt	nt
Cc1ccc(C(C)OC(=O)C2(C)CCC(C(=O)O)C2(C)C)cc1 (stereo unspecified)	nt	nt	nt	-1.0	nt	nt
O=C(N/N=C/c1ccc(-c2ccc(S(=O)(=O)Nc3ncccn3)cc2)o1)c1cc2ccccc2cc1O	?	21.9%	?	?	-67.0*	-19.7
CC1(C)CCC2=C(O1)c1ccccc1C(=O)C2=O	nt	-22.5%	15µM*	-51.7*	nt	nt
NC(=S)N/N=C/c1cccc(O)c1O	-0.8%	-0.5%	-22.8%	-5.9	-79.9*	-93.2*
CCOc1ccc(CC(=O)NC2CC(=O)N(c3ccc4c(c3)OCCO4)C2)cc1 (stereo unspecified)	nt	nt	15.6%	-4.5	nt	nt
COc1cc(N2CCCC2)c(OC)cc1/C=C(/C#N)c1cccc(F)c1	13.1%	26.0%	?	-5.2	-72.0*	?
COc1cccc(NC(=O)CCC(=O)Nc2cc(OC)c(NC(=O)c3cccs3)cc2OC)c1	0.0%	-8.6%	-2.0%	3.6	-68.6*	-82.2*
CCSC1=C(C#N)C(c2ccccc2OC)CC(=O)N1 (stereo unspecified)	3.0%	-21.5%	2.5%	-65.2*	11.2	0.0
COc1ccccc1C(C)Nc1nc(-c2cccnc2)nc2ccccc12 (stereo unspecified)	0.0%	2.9%	-23.7%	0.1	-29.8	?
CN(C)c1ccc(Cc2ccc(N(C)C)cc2)cc1	nt	nt	-6.5%	-1.2	-91.9*	nt
COc1ccc(-c2cc3c(=O)n(CC(=O)Nc4ccc(Br)c(C)c4)ccn3n2)cc1OC	nt	nt	-1.9%	3.0	nt	nt
O=C(O)c1cc2c(ncc3c(=O)n(-c4ccccc4)[nH]c32)s1	nt	nt	nt	-1.7	-74.8*	-68.4*
O=C(CN1CC(=O)Oc2ccccc21)OCC(=O)c1cccc(Br)c1	-1.4%	-14.5%	-10.0%	7.2	-82.5*	?
COc1cc(SC)ccc1C(=O)Nc1nc2ccccc2[nH]1	0.7%	6.6%	-11.4%	-74.3*	-1.7	1.0
Cc1cccc(NC(c2nnc(-c3ccccc3)o2)c2ccc(F)cc2Cl)c1C (stereo unspecified)	nt	nt	-10.8%	0.5	nt	nt
O=C(COc1ccc(F)cc1)N/N=C/c1cccc2cccnc12	nt	nt	-28.6%	5.4	?	-85.6*
COc1cc(CNc2ccc(N3CCOCC3)cc2)cc(Br)c1OC	-2.2%	-6.5%	-31.5%	-10.2	?	nt
CCOC(=O)c1ccccc1NC(=O)c1c2c(nc3ccccc13)C(=O)N(C1CCCCC1)C2	nt	nt	-4.6%	-2.7	nt	nt
Cc1ccc(C)c(OCCCC(C)(C)C(=O)O)c1	4.7%	3.5%	25.4%	-62.2*!	-20.8	0.0
CCOc1ccccc1N1CCN(C/C=C/c2ccc(N(C)C)cc2)CC1	-1.1%	17.5%	-7.7%	10.3	-76.5*	?
SMILES	USP2a block	Eya2 phos inh	RGS4 inh	PI4K2A block	Six1-Eya2 inh	CtBP-E1A inh
O=C(O)c1ccc2nc(-c3ccco3)c(-c3ccco3)nc2c1	0.7%	0.7%	-35.3%	-13.5	?	-25.4
COc1cc2c(C#N)c(N3CCN(c4ccccc4OC)CC3)nc(N)c2c(N)n1	-5.3%	4.6%	15.7%	-54.7*	-1.9	-1.6
CCC1CCCCN1CCCNC(=O)c1ccc2c(c1)sc1nc(-c3ccc(F)cc3)cn12 (stereo unspecified)	nt	nt	21.5%	-2.1	nt	nt
Cc1cccc(NC(=O)CSc2cccc3cccnc23)c1	2.1%	-3.3%	0.1%	-0.4	-81.3*	nt
C=CCNc1nc(=S)[nH]c2cc(OC)c(OC)cc12	1.0%	3.3%	-17.0%	-7.6	-82.5*	-73.5*
CN1OC[C@@H]2CN[C@H](c3ccc(-c4cc5ccccc5o4)cc3)C[C@@H]21	nt	nt	nt	-6.5	-4.4	5.0
Nc1nc2ccccc2n1S(=O)(=O)c1ccccc1	nt	nt	nt	1.2	7.7	-8.6
COc1ccc(NC(=O)c2cc([N+](=O)[O-])ccc2NC(=O)CNCc2ccccn2)c(OC)c1	1.2%	-8.8%	?	-6.9	?	-16.6
Cn1c(=O)c(C(=O)NNC(=O)c2ccccc2Br)c(O)c2ccccc21	1.6%	7.0%	1.9%	1.1	-65.8*	?
Cc1cc(C(=O)CCl)c(C)n1-c1cccc(S(=O)(=O)N2CCOCC2)c1	1.3%	3.9%	-31.0%	16.1	-68.5*	-91.4*
CSc1ccccc1C(=O)Nc1nc2ccccc2[nH]1	-0.5%	-16.6%	4.9%	-1.5	-1.0	-13.7
Cc1cccc(NCc2ccc(O)c3ncccc23)c1	2.0%	4.4%	-44.2%	0.5	-79.9*	-86.3*
O=C(N/N=C/c1cc([N+](=O)[O-])ccc1O)C1CC1	13.0%	1.6%	-14.2%	6.8	-85.3*	-25.8
COC(=O)N[C@H](C(=O)N[C@@H](Cc1ccccc1)[C@@H](O)CN(Cc1ccc(-c2ccccn2)cc1)NC(=O)[C@@H](NC(=O)OC)C(C)(C)C)C(C)(C)C	nt	nt	nt	0.1	nt	nt
CCN(CC)c1ccc(N=Cc2ccc([N+](=O)[O-])o2)cc1	2.0%	3.6%	?	-28.8	?	-23.4
CCOC(=O)c1ccc(O)c(O)c1	nt	nt	nt	-1.4	nt	nt
Cc1ncc(CO)c(/C=N/NC(=S)Nc2ccc(F)cc2)c1O	1.0%	-3.0%	-25.3%	6.3	-90.5*	-85.7*
COc1cccc(/C=N/NC(=O)C[n+]2ccccc2)c1O	1.1%	-2.4%	-18.7%	-3.3	-86.8*	-88.3*
CSc1nnc(-c2cc3c(-c4ccccc4)nn(C)c3s2)n1C	2.6%	6.9%	-11.8%[11.4 µM]	-1.1	-73.6*	-74.3*
NC(=S)NN=Cc1c[nH]c2nccnc12	nt	nt	nt	-16.9	-66.2*	-23.6
Oc1ccc(COc2cccc3ccccc23)c2cccnc12	-2.6%	-0.2%	nt	nt	nt	nt
Cc1ccc(-c2nn(-c3ccc(F)cc3F)c3c2cnc2ccc(F)cc23)cc1	nt	nt	10.6%	-3.9	nt	nt
O=C(Cc1ccccc1)N/N=C/c1ccc(OC(=O)/C=C\c2ccco2)cc1	-1.4%	-7.3%	14.7%	5.2	?	-65.3*
Cc1ccc(C(=O)Oc2ccc(C(=O)COC(=O)C3CC(=O)N(Cc4ccco4)C3)cc2)cc1 (stereo unspecified)	3.6%	2.6%	-14.0%[11.4 µM]	-24.1	-84.9*	?
COc1cc(S(=O)(=O)Nc2ccc(C)cc2)ccc1N=Cc1c(C)[nH]n(-c2ccc(C)cc2)c1=O	-3.5%	2.9%	-13.6%	-9.0	?	-7.9
